Laboratory results from PubChem BioAssay (NCATS).
Records with an inconclusive call do not appear. The source made the active and inactive calls. Unless noted, calls come from the whole dose curve; as a rule, active = well fitted curve in the direction sought with a large enough effect; inconclusive = small, poorly fitted or top-dose-only effect, or another doubt; inactive = no such curve, though single readings can be large; an effect the other way counts as inactive or inconclusive.

Key:
[1] = target: Ferritin light chain (Equus caballus) (UniProt P02791); experiment: qHTS Validation Assay for Identification of Novel General Anesthetics (AID 2323); note: series mostly up to about 77 µM
Chain of Ferritin light chain (Equus caballus) (P02791 2-175 limits assumed): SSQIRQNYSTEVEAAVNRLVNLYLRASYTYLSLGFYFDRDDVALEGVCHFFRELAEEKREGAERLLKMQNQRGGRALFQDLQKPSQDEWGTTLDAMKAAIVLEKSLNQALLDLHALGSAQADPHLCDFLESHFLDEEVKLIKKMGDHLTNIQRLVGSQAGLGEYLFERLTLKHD
Method in brief: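 Normalized fluorescence response, scaled between free 1-AMA and 1-AMA/apoferritin complex, fitted to a four-parameter Hill equation for concentration-effect values. Binding mix: 10 uM horse-spleen apoferritin, 50% saturated 1-AMA in PBS; read 380/535 nm after 10 min.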

[2] = target: ATP-dependent DNA helicase Q1 (Homo sapiens) (UniProt P46063); experiment: qHTS Validation Assay for Inhibitors of RecQ-Like Dna Helicase 1 (RECQ1) (AID 2353)
Chain of ATP-dependent DNA helicase Q1 (Homo sapiens) (P46063 whole entry, looked up): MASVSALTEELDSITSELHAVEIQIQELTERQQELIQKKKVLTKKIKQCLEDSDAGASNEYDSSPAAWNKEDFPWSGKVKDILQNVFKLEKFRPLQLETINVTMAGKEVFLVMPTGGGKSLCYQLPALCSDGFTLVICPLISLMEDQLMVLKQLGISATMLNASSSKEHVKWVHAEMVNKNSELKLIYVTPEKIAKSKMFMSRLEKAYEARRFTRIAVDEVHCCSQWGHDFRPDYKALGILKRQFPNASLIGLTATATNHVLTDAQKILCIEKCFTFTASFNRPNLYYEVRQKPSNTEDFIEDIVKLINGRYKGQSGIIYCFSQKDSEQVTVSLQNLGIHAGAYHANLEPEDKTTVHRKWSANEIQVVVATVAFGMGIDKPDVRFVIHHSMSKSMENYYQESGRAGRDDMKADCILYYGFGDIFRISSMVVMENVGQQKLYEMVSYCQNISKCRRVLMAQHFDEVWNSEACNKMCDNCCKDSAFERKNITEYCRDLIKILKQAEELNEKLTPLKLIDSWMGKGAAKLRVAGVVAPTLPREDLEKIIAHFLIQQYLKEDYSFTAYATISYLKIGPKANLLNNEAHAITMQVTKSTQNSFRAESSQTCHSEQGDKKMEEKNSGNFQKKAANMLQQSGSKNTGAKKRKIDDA
Method in brief: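 50 nM RECQ1T1 preincubated 15 min with compound in Tris pH 8.0 buffer with MgCl2, DTT, Tween-20 and 2.5 ug/ml poly(dI-dC); started with 200 nM TAMRA/BHQ-2 forked duplex and 2 mM ATP. Unwinding read as fluorescence (525/598 nm), two reads 2 h apart.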

[3] = target: RecQ-like DNA helicase BLM (Homo sapiens) (UniProt P54132); experiment: qHTS Validation Assay for Inhibitors of Bloom's syndrome helicase (BLM) (AID 2364)
Method in brief: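 50 nM BLM preincubated 15 min at room temperature with compound in pH 8.0 Tris buffer containing 2.5 ug/ml poly(dI-dC); started with 200 nM TAMRA/BHQ-2 forked duplex and 2 mM ATP (final). Unwinding read as TAMRA fluorescence increase, two reads 2 h apart.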

[4] = Cytometric Cell-Based qHTS for Inhibitors of the mTORC1 Signaling Pathway in MEF (Tsc2-/-, p53-/-) Cells (AID 2660);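 note: percent of cells above a phospho-rpS6 to PI ratio cutoff in each well; series mostly up to about 38 µM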
Method in brief: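 Tsc2-/-, p53-/- MEFs (empty vector) exposed to compound 24 h at 37 C, fixed, stained with Alexa-488 anti-phospho-rpS6 Ser235/236 and propidium iodide. Acumen laser scanning; phospho-S6/PI ratio thresholded against 7.5 nM rapamycin, reported as % positive cells.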

[5] = High Content Imaging Cell-Based qHTS for Inhibitors of the mTORC1 Signaling Pathway in MEF (Tsc2-/-, p53-/-) Cells (AID 2666);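 note: percent of cells scored positive for phospho-rpS6 Ser235/236 immunostaining by imaging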
Method in brief: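 Phospho-rpS6 (Ser235/236) immunofluorescence, normalized and scored as % positive cells using rapamycin and DMSO controls, was read in empty-vector Tsc2-/-, p53-/- MEFs after 24 h compound exposure at 37 C; propidium iodide counted cells.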

[6] = Validation screen for small molecules that induce DNA re-replication in MCF 10A normal breast cells (AID 463097); note: nearly all actives have a fitted effect of over 60% in size
Method in brief: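 Following 48 hr compound incubation (37 C, 5% CO2), MCF 10A cells receive Hoechst for 40 min at 37 C. Nuclei are then scanned (excitation 405 nm, emission 500-530 nm) for total fluorescence intensity.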

[7] = target: Ubiquitin carboxyl-terminal hydrolase 2 (Homo sapiens) (UniProt O75604); experiment: qHTS Validation Assay for Inhibitors of Ubiquitin-specific Protease USP2a Using CHOP2 as the Reporter (AID 463106)
Chain of Ubiquitin carboxyl-terminal hydrolase 2 (Homo sapiens) (O75604 whole entry, looked up): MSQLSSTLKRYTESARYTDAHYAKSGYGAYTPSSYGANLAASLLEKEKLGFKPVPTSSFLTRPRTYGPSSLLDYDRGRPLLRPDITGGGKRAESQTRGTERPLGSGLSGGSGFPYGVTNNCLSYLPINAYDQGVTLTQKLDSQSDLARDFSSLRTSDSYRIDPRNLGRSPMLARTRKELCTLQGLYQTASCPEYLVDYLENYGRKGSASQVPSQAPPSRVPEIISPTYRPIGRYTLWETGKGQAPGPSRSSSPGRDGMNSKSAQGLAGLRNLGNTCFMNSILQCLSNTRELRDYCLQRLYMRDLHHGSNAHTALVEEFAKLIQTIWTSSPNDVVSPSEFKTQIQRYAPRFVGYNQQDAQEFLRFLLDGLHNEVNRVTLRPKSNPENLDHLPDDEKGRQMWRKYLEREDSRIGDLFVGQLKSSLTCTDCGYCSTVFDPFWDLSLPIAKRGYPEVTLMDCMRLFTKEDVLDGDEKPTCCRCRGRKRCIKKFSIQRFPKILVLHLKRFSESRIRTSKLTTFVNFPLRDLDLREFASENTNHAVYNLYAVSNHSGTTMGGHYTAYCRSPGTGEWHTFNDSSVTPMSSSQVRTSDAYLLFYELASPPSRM
Method in brief: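 USP2 core (10 nM final) was preincubated with compound 30 min at RT in pH 8.0 Tris/CaCl2/beta-ME/CHAPS buffer. Ub-CHOP2 and reporter substrate (25 nM final each) were then added, with fluorescence (Ex 485/Em 531) read after 60 min. Data were normalized to NEM full inhibition and fitted to concentration-response curves.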

[8] = target: DNA polymerase III PolC-type (Bacillus subtilis (strain 168)) (UniProt P13267); experiment: qHTS Validation Assay for the Inhibitors of DNA Replication in Gram-Positive Bacteria (AID 485295);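 note: reconstituted holoenzyme with PolC plus beta clamp SSB and primase; PicoGreen fluorescence of double-stranded DNA made on primed circular M13 template; series mostly up to about 57 µM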
Chain of DNA polymerase III PolC-type (Bacillus subtilis (strain 168)) (P13267 whole entry, looked up): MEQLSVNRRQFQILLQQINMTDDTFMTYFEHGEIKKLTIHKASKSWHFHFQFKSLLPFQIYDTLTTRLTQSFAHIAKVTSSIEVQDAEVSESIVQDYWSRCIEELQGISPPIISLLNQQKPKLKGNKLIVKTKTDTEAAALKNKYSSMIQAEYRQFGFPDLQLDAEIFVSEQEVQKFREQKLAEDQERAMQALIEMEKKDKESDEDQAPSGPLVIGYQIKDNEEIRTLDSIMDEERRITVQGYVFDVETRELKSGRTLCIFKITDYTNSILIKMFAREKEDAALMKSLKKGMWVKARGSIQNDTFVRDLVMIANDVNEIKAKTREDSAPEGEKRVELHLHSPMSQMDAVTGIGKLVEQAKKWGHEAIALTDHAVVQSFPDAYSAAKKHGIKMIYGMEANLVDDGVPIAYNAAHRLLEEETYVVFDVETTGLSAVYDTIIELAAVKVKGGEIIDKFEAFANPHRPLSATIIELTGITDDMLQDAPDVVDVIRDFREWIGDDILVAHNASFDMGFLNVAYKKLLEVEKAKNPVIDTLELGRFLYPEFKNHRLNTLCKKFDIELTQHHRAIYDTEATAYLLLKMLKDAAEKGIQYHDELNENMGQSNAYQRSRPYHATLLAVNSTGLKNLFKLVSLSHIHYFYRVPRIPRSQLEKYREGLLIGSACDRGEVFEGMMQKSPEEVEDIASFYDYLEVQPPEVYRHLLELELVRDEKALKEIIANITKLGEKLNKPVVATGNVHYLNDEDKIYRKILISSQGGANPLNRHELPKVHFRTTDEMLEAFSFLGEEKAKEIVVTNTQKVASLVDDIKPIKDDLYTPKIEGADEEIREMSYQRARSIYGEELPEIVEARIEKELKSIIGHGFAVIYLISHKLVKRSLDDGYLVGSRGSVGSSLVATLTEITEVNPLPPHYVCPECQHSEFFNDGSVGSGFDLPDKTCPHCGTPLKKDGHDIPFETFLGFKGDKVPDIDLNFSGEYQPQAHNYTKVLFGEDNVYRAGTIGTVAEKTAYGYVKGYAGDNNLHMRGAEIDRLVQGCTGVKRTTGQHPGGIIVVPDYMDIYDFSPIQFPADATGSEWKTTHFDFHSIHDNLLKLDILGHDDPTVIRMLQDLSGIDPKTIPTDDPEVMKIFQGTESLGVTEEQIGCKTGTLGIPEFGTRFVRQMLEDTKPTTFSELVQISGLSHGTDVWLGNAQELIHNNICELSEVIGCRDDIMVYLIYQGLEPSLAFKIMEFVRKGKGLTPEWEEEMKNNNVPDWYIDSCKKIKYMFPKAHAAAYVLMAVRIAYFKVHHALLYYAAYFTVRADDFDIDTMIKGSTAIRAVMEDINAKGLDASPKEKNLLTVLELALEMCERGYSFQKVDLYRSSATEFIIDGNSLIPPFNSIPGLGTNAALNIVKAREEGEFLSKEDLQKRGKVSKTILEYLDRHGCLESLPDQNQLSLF
Method in brief: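 Inhibition of DNA synthesis by the reconstituted PolC holoenzyme, monitored through PicoGreen staining of dsDNA formed from ssM13Gori, dNTPs and NTPs, with compound preincubation and room-temperature reaction.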

[9] = target: Tumor susceptibility gene 101 protein (Homo sapiens) (UniProt Q99816); experiment: qHTS Validation Assay for Iinhibitors of HIV-1 Budding by Blocking the Interaction of PTAP/TSG101 (AID 485342; calls by dose curve)
Chain of Tumor susceptibility gene 101 protein (Homo sapiens) (Q99816 whole entry, looked up, the tested form may be a part): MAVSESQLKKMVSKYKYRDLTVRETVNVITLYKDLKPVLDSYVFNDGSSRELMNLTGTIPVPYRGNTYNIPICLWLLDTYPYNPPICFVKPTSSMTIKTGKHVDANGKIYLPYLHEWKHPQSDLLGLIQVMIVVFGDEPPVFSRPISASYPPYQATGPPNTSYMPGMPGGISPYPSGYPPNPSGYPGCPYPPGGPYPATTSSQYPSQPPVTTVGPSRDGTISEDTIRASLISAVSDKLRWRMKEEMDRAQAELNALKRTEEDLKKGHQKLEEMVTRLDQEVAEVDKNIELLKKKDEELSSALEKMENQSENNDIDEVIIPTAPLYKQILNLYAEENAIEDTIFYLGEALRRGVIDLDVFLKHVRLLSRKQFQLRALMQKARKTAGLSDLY
Method in brief: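 Compound wells held the Tsg101 binding domain (10 uM) and a FITC-conjugated PTAP peptide (50 nM) in buffer at pH 7.5 containing 0.15 M NaCl and 0.01% Tween 20; polarization was recorded after 20 min, r.t.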

[10] = target: Beta-2 adrenergic receptor (Homo sapiens) (UniProt P07550); experiment: qHTS validation assay of beta-arrestin-biased ligands of beta2-adrenergic receptor (AID 485366)
Chain of Beta-2 adrenergic receptor (Homo sapiens) (P07550 whole entry, looked up): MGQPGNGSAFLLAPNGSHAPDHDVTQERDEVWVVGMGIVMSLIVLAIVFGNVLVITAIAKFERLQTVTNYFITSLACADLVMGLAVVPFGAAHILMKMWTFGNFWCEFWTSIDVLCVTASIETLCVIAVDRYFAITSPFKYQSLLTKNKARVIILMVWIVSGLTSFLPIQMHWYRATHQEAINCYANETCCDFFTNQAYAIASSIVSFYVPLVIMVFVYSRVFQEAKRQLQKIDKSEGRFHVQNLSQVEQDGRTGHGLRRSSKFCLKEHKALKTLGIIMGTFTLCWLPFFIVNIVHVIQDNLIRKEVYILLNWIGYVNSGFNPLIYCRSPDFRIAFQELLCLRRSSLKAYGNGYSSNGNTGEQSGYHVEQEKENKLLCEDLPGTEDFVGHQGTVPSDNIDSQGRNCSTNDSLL
Method in brief: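 Tango cells expressing recombinant beta2-AR and beta-arrestin with tTA-driven luciferase, in DMEM with 1% FBS. Compounds were titrated up to 46 microM for 18 hr at 37 degrees C. Luminescence was read 15 min after substrate; curves were fitted and class-assigned.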

[11] = target: ATP-dependent 6-phosphofructokinase (Trypanosoma brucei brucei) (UniProt O15648); experiment: qHTS Validation Assay to Find Inhibitors of T. brucei phosphofructokinase (AID 485368)
Chain of ATP-dependent 6-phosphofructokinase (Trypanosoma brucei brucei) (O15648 whole entry, looked up): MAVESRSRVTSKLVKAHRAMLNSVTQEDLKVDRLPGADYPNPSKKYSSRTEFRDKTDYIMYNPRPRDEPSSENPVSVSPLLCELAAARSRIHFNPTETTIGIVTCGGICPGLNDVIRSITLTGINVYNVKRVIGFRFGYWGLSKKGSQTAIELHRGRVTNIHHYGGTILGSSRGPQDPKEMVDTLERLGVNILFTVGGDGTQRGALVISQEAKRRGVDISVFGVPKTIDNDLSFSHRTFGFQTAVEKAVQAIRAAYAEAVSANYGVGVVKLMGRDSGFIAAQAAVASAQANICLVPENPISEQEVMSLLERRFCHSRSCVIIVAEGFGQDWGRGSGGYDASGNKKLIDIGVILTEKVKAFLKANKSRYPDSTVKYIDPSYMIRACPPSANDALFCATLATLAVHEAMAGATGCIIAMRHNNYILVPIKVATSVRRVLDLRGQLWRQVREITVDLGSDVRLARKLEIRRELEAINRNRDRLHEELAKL
Method in brief: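 Activity was read as ADP production by luminescence (ADP-Glo) after 45 min at room temperature. The enzyme was 1.25nM PFK in 0.1M TEA pH 8.0 with 0.5 mM F6P, 0.1mM ATP and 5 mM MgCl2. Compounds were titrated up to 57 uM and % activity normalized to no-enzyme and full-enzyme controls.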

[12] = Quantitative high throughput screen for delayed death inhibitors of the malarial parasite plastid, 96 hour incubation (AID 488745);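 note: luciferase-expressing P. falciparum in erythrocytes at 2% hematocrit and 0.1% parasitemia; series mostly up to about 29 µM; nearly all actives have a fitted effect of over 70% in size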
Method in brief: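 Infected erythrocytes were added to compound in Albumax-supplemented RPMI 1640 at 0.1% parasitemia and 2% hematocrit (final), incubated 96 h at 37 C under 5% CO2, then luciferase reagent was added and luminescence measured.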

[13] = High Content Imaging Cell-Based qHTS for Inhibitors of the mTORC1 Signaling Pathway in MEF Cells (AID 2667);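 note: Tsc2-/- p53-/- MEFs stably re-expressing wild-type Tsc2 exposed 24 h; series mostly up to about 38 µM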
Method in brief: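 WT MEFs (Tsc2-/-, p53-/- re-expressing Tsc2), in DMEM + 10% FBS, were treated with compound for 24 h at 37 C. Cells were then fixed and stained for phospho-rpS6 Ser235/236 with propidium iodide as cell count. Values are % positive cells, with thresholds set against rapamycin-treated cells.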

[14] = Cytometry Cell-Based qHTS for Inhibitors of the mTORC1 Signaling Pathway in MEF cells (AID 2668); note: potency is the fitted concentration of half-maximal effect
Method in brief: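 In MEFs grown in DMEM + 10% FBS, a 24 hrs compound exposure preceded imaging of phospho-rpS6 Ser235/236 by laser-scanning cytometry.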

[15] = qHTS Assay for Identification of Small Molecule Inducers of Hypoxia Response (AID 2120; active = well fitted curve in the direction sought with a large enough effect in the signal ratio, with a control signal flat, not every such curve was filed as active; the % refers to the signal ratio)
Method in brief: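 ME-180 HRE-bla cells plated in Opti-MEM/0.5% dialyzed FBS, rested 4-5 h, then dosed with compound titrations by pin tool. After 17 h at 37 degrees C, CCF4 dye loaded 2.5 h at RT; 460/530 nm ratio gave %Activity and AC50.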

[16] = qHTS for differential inhibitors of proliferation of Plasmodium falciparum line Dd2 (AID 1882); conditions: Potency: Plasmodium falciparum Dd2 proliferation inhibition; note: nearly all actives have a fitted effect of over 65% in size; note: potency is the fitted concentration of half-maximal effect
Method in brief: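 Dd2-infected erythrocytes (0.3% parasitemia, 2.5% hematocrit final) incubated with compound 72 h at 37 C, 5% CO2; lysed with saponin/Triton buffer containing SYBR Green I, incubated overnight in the dark, then read by fluorescence (485/535 nm). Normalized to 0.29 uM artemisinin and DMSO.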

[17] = qHTS for differential inhibitors of proliferation of Plasmodium falciparum line W2 (AID 1883); conditions: Potency: Plasmodium falciparum W2 proliferation inhibition;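 note: potency is the fitted concentration of half-maximal effect; parasites grown with compound for 72 h before lysis and staining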
[18] = qHTS for differential inhibitors of proliferation of Plasmodium falciparum line D10 (AID 1877);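 note: parasites grown with compound for 72 h before DNA staining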
[19] = qHTS for differential inhibitors of proliferation of Plasmodium falciparum line HB3 (AID 1886); conditions: Potency: Plasmodium falciparum HB3 proliferation inhibition;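 note: parasites grown with compound for 72 h before SYBR Green readout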

Measured: Potency

CN(C)CCC=C1c2ccccc2CCc2ccccc21
not listed: [13] | [14] | [15] | [16] | [17] | [18] | [19]
inactive: all other assays above

CC(C)(C)[C@]1(O)CCN2C[C@H]3c4ccccc4CCc4cccc(c43)[C@@H]2C1
active: [14] 5.85 µM
inactive: [4] | [5] | [13] | [7] | [8] | [9] | [10] | [11]

COCCOC(=O)C1=C(C)NC(C)=C(C(=O)OC/C=C/c2ccccc2)C1c1cccc([N+](=O)[O-])c1 (stereo not given)
inactive: [4] | [5] | [13] | [14] | [7] | [8] | [9] | [10] | [11]

[Cl][In]([Cl])[Cl]
inactive: [15]

CC1(C)[C@@H]2CC[C@@]1(C)C(=O)C2
inactive: [15]

O=C1N=C(O)CN1/N=C/c1ccc(-c2ccc([N+](=O)[O-])cc2)o1
active: [17] 7.08 µM
not listed: [1] | [3] | [11] | [12] | [15] | [18] | [19]
inactive: all other assays above

CCCn1cnc2c1c(=O)n(CCCCC(C)=O)c(=O)n2C
active: [17] 12.6 µM
not listed: [3] | [15] | [18] | [19]
inactive: all other assays above

CNCCC(Oc1ccc(C(F)(F)F)cc1)c1ccccc1 (stereo not given)
inactive: [2] | [5] | [7] | [8] | [9] | [10]

Oc1cccc(O)c1
inactive: [15]

Nc1ncnc2c1ncn2[C@@H]1O[C@H](CO)[C@@H](O)[C@H]1O
inactive: [4] | [5] | [13] | [14] | [7] | [8] | [9] | [10] | [11]

CNCC(O)c1ccc(O)c(O)c1 (stereo not given)
active: [17] 14.1 µM
not listed: [3] | [10] | [15] | [18] | [19]
inactive: all other assays above

CNC(=O)Oc1ccc2c(c1)[C@]1(C)CCN(C)[C@@H]1N2C
not listed: [3] | [11] | [15] | [16] | [17] | [18] | [19]
inactive: all other assays above

CC1=C(/C=C/C(C)=C/C=C/C(C)=C/C(=O)O)C(C)(C)CCC1
active: [17] 14.1 µM
inactive: [18] | [2] | [4] | [5] | [13] | [14] | [7] | [8] | [9] | [10]

O=C1c2c(O)cccc2Cc2cccc(O)c21
inactive: [15]

CN(C)CCCN1c2ccccc2CCc2ccccc21
inactive: [1] | [2] | [3] | [4] | [5] | [6] | [8] | [9] | [10] | [12]

CC(C)NC[C@H](O)c1ccc(O)c(O)c1
not listed: [3] | [10] | [15] | [17] | [18] | [19]
inactive: all other assays above

COC(=O)C1=C(C)NC(C)=C(C(=O)OC)C1c1ccccc1[N+](=O)[O-]
inactive: [16] | [1] | [2] | [5] | [13] | [14] | [7] | [8] | [9] | [10]

CCN(CC)C(C)CN1c2ccccc2Sc2ccccc21 (stereo not given)
inactive: [4] | [5] | [13] | [14] | [7] | [8] | [9] | [10]

NCCNCCNCCNCCN
inactive: [15]

Cc1cc(CC(=O)O)n(C)c1C(=O)c1ccc(Cl)cc1
inactive: [15]

CCCCCCCCCCCCOS(=O)(=O)O
inactive: [15]

CN(C)CCOC(C)(c1ccccc1)c1ccccn1 (stereo not given)
active: [16] 10 µM | [17] 3.55 µM
not listed: [3] | [15] | [18]
inactive: all other assays above

COc1ccccc1O
inactive: [15]

CC12CCC(CC1)C(C)(C)O2
inactive: [15]
